Laboratory results reported in ChEMBL document CHEMBL1961873, “Compounds: GSK PKIS; Assays: Nanosyn kinase panel” (2012).

Columns and labels:
[1] = target: T1, Tyrosine-protein kinase receptor TYRO3 (Homo sapiens) (UniProt Q06418); settings: at 1 µM
T1 sequence (whole entry): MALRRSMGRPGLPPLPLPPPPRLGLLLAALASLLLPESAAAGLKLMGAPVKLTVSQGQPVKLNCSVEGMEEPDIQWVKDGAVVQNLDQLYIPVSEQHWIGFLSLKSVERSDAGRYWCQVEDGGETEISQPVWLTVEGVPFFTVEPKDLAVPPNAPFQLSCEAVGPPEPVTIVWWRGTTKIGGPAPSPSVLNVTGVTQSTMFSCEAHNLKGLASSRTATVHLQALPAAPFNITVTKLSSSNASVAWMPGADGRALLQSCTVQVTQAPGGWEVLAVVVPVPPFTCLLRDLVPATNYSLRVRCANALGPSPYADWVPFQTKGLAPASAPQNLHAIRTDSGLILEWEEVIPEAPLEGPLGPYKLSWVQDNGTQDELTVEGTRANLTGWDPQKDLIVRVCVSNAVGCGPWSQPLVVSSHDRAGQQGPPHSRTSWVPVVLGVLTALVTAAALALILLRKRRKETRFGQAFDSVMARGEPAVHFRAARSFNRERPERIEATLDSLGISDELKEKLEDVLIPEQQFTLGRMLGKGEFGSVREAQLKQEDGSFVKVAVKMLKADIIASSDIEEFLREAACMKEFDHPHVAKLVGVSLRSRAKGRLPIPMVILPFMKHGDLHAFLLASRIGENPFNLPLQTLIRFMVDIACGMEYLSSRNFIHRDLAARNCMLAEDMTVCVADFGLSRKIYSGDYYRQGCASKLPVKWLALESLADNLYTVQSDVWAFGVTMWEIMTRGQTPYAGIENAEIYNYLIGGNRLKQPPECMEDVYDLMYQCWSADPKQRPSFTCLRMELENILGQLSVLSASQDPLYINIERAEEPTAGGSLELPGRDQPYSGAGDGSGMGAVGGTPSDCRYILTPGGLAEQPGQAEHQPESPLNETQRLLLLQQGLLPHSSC

[2] = target: Tyrosine-protein kinase Yes (Homo sapiens) (UniProt P07947); settings: at 0.1 µM
Tyrosine-protein kinase Yes (Homo sapiens), sequence (P07947 2-543 limits assumed): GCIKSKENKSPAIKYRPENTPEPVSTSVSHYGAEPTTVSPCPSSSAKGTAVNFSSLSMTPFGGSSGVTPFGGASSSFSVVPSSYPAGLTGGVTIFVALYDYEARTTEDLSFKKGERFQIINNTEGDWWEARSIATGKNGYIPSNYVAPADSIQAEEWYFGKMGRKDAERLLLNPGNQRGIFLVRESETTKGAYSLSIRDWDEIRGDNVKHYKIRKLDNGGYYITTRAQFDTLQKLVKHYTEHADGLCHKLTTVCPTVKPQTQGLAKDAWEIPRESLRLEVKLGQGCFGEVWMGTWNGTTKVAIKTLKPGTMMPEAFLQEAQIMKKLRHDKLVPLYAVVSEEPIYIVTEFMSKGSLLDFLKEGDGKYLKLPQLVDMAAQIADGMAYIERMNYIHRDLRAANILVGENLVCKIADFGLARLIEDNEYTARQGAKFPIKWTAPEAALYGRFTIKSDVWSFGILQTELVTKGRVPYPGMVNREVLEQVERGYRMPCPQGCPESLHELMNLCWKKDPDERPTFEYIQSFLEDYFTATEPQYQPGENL

[3] = target: Tyrosine-protein kinase Yes (Homo sapiens) (UniProt P07947); settings: at 1 µM
[4] = target: T2, Tyrosine-protein kinase ZAP-70 (Homo sapiens) (UniProt P43403); settings: at 0.1 µM
T2 sequence (whole entry): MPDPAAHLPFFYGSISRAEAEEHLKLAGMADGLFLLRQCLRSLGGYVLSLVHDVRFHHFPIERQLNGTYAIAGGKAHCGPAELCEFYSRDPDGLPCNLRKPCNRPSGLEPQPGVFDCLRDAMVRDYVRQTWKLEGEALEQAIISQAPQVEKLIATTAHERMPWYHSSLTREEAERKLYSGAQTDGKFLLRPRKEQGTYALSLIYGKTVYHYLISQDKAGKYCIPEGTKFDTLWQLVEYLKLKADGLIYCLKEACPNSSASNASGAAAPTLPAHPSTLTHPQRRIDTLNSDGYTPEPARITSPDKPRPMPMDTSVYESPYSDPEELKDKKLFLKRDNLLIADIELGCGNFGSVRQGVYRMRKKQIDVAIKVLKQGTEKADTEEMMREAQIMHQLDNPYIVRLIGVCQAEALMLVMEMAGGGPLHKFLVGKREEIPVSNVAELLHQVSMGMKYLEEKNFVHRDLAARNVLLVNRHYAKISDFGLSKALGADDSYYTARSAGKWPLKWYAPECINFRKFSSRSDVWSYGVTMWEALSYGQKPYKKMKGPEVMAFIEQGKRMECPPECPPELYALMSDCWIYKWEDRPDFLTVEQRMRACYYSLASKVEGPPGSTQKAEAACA

[5] = target: T2, Tyrosine-protein kinase ZAP-70 (Homo sapiens); settings: at 1 µM
[6] = target: Serine/threonine-protein kinase B-raf (Homo sapiens) (UniProt P15056); settings: at 0.1 µM
Serine/threonine-protein kinase B-raf (Homo sapiens), sequence (P15056 whole entry): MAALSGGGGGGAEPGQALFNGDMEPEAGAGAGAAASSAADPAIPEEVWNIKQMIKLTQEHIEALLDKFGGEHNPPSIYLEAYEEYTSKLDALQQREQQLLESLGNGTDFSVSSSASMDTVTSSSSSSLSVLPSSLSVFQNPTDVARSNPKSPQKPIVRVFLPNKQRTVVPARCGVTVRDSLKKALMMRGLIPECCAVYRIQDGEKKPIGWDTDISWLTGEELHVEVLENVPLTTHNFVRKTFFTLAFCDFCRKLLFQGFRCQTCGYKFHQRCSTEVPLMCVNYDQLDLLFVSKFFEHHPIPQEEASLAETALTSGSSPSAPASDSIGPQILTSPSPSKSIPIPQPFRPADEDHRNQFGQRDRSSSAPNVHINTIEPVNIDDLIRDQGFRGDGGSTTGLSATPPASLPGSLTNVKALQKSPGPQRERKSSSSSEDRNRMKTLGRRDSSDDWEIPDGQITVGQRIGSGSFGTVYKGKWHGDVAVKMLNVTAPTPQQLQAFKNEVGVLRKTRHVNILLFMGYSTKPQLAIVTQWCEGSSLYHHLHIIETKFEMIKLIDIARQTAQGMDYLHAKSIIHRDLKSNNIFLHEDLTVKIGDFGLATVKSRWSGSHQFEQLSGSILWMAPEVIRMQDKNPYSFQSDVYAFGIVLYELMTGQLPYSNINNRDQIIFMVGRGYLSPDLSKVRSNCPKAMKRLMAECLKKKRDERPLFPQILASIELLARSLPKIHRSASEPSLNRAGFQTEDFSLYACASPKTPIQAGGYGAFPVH

[7] = target: Serine/threonine-protein kinase B-raf (Homo sapiens) (UniProt P15056); settings: at 1 µM
[8] = test system: Serine/threonine-protein kinase B-raf (Homo sapiens), P15056 [V600E]; settings: at 0.1 µM
Serine/threonine-protein kinase B-raf (Homo sapiens), P15056 [V600E], sequence (P15056 whole entry V600E): as the sequence (P15056 whole entry) above, with V600E counted along it

[9] = test system: Serine/threonine-protein kinase B-raf (Homo sapiens), P15056 [V600E]; settings: at 1 µM
[10] = target: RAF proto-oncogene serine/threonine-protein kinase (Homo sapiens) (UniProt P04049); settings: at 0.1 µM
RAF proto-oncogene serine/threonine-protein kinase (Homo sapiens), sequence (P04049 whole entry): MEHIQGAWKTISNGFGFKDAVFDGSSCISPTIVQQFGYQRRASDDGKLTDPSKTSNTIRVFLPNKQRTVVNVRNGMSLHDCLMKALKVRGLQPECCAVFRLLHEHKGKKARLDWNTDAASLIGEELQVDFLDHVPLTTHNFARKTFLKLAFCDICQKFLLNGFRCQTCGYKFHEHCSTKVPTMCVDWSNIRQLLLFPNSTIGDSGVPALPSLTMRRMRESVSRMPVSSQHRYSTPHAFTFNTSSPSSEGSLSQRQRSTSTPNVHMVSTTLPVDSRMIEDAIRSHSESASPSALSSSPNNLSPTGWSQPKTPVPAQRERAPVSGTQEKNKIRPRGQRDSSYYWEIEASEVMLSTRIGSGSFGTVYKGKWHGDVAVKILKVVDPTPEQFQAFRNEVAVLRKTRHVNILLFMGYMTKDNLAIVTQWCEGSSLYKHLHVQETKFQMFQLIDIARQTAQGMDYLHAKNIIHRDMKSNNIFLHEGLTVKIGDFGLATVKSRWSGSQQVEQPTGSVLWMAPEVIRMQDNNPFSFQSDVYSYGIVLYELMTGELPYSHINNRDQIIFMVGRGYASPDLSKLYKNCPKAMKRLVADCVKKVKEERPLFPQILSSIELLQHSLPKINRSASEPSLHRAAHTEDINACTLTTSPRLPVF

[11] = target: RAF proto-oncogene serine/threonine-protein kinase (Homo sapiens) (UniProt P04049); settings: at 1 µM
[12] = target: T3, Interleukin-1 receptor-associated kinase 4 (Homo sapiens) (UniProt Q9NWZ3); settings: at 0.1 µM
T3 sequence (whole entry): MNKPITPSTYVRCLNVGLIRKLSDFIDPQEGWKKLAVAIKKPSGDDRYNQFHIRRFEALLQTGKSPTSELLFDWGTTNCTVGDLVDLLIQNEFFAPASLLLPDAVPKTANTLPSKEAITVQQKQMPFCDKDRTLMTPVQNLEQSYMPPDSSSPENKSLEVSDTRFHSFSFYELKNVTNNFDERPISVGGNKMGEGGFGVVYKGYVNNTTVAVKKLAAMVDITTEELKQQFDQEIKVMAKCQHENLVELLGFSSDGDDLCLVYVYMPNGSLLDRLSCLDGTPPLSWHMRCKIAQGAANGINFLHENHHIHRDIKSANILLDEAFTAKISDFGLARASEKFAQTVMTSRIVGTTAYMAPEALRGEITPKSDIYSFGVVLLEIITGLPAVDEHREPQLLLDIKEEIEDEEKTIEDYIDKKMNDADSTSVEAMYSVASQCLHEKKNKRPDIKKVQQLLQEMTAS

[13] = target: T3, Interleukin-1 receptor-associated kinase 4 (Homo sapiens); settings: at 1 µM
[14] = target: Leucine-rich repeat serine/threonine-protein kinase 2 (Homo sapiens) (UniProt Q5S007); settings: at 0.1 µM
Leucine-rich repeat serine/threonine-protein kinase 2 (Homo sapiens), sequence (Q5S007 whole entry): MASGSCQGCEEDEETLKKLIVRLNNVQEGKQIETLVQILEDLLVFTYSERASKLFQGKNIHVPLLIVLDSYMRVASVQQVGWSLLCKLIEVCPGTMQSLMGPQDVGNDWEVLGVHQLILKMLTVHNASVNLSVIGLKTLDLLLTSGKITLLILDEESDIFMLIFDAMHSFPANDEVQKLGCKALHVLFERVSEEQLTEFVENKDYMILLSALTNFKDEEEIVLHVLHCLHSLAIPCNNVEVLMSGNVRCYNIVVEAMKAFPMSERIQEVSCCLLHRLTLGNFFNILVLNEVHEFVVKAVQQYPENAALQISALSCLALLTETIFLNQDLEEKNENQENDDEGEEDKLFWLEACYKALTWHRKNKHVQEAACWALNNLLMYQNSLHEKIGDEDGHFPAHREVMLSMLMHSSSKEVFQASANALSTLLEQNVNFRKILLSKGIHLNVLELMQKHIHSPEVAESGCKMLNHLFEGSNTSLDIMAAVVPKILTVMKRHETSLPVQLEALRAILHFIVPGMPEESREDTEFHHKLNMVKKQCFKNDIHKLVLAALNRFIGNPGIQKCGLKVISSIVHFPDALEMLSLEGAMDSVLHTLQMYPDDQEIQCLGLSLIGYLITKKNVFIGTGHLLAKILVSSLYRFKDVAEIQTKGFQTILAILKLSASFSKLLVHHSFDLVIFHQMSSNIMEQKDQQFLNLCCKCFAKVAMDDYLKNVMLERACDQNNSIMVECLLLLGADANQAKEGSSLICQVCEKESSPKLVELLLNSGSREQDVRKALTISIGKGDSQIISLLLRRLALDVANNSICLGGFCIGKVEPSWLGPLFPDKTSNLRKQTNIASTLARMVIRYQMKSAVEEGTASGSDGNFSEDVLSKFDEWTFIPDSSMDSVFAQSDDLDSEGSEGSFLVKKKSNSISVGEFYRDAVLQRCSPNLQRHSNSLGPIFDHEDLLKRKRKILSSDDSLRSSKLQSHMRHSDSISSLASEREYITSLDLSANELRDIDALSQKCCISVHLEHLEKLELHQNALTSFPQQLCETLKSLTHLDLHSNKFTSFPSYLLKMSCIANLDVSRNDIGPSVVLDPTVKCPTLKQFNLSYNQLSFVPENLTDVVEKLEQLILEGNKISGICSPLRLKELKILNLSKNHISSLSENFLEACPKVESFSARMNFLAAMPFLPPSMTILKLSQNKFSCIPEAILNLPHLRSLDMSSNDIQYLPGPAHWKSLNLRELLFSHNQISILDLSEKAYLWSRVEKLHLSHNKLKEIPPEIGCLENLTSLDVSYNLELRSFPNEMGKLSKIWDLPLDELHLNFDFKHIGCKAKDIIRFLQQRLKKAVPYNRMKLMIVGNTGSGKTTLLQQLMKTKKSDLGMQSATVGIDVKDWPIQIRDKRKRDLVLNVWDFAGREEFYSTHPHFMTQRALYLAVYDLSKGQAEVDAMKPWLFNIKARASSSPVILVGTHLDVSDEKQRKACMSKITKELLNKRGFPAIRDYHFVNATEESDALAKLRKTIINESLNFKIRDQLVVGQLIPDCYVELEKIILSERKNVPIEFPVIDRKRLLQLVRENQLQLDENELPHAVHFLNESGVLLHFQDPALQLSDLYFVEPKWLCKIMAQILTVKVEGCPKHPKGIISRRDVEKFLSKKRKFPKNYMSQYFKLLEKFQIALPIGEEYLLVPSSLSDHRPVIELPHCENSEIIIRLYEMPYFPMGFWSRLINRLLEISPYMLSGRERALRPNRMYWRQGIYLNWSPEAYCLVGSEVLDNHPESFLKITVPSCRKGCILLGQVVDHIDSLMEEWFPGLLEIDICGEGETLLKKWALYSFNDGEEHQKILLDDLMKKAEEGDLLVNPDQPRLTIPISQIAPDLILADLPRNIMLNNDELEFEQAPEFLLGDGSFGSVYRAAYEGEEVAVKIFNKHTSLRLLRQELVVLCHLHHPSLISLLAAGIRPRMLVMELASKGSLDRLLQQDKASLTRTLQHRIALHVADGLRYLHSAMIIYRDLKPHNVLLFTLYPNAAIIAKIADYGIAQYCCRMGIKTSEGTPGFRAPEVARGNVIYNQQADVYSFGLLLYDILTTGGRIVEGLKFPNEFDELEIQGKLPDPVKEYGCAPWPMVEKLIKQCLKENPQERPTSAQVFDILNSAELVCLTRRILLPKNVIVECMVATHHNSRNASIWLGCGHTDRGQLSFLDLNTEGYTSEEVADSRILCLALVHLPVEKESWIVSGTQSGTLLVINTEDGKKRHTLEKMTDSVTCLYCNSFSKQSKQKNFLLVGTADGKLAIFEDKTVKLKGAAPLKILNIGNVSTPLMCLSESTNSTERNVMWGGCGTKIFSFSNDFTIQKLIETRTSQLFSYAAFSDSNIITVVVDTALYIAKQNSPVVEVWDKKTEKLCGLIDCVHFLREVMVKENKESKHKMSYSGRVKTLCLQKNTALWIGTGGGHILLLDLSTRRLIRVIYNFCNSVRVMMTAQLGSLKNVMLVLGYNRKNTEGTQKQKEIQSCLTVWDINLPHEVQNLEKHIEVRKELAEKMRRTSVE

[15] = target: Leucine-rich repeat serine/threonine-protein kinase 2 (Homo sapiens) (UniProt Q5S007); settings: at 1 µM
[16] = test system: Leucine-rich repeat serine/threonine-protein kinase 2 (Homo sapiens), Q5S007 [G2019S]; settings: at 0.1 µM
Leucine-rich repeat serine/threonine-protein kinase 2 (Homo sapiens), Q5S007 [G2019S], sequence (Q5S007 whole entry G2019S): as the sequence (Q5S007 whole entry) above, with G2019S counted along it

[17] = test system: Leucine-rich repeat serine/threonine-protein kinase 2 (Homo sapiens), Q5S007 [G2019S]; settings: at 1 µM

Structure (SMILES)	inhibition [1] [%]	inhibition [2] [%]	inhibition [3] [%]	inhibition [4] [%]	inhibition [5] [%]	inhibition [6] [%]	inhibition [7] [%]	inhibition [8] [%]	inhibition [9] [%]	inhibition [10] [%]	inhibition [11] [%]	inhibition [12] [%]	inhibition [13] [%]	inhibition [14] [%]	inhibition [15] [%]	inhibition [16] [%]	inhibition [17] [%]
O=C(Nc1n[nH]c2nc(-c3ccc(O)cc3)c(Br)cc12)C1CC1	41.4	5.61	27.4	5.14	4.28	9.27	12.6	10.1	13	-1.54	3.99	3.81	3.24	5.19	14.1	6.34	22.4
O=C1Nc2ccc(I)cc2C1=Cc1cc(Br)c(O)c(Br)c1	3.68	2.36	4.8	3.85	5.52	6.02	15	4.33		8.31	11.3	1.47	2.1	19.2	71.9	37.4	78
Fc1ccc(-c2nc3n(c2-c2ccncc2)CCS3)cc1	2.33	3.03	7.29	-2.56	-1.24	5.8	7.17	5.81	5.73	1.81	-0.15	3.38	2.37	-3.58	-3.17	-0.21	-0.63
NS(=O)(=O)c1ccc(N/N=C2\C(=O)Nc3ccc(-c4cnco4)cc32)cc1	12.4	2.12	12.1		2.47	3.07	5.71	1.57	4.4	0.67	-0.01	0.31	1.08	9.37	52.5	32.2	55.8
COc1cc2ncn(-c3cc(OCc4ccccc4C(F)(F)F)c(C(C)=O)s3)c2cc1OC	2.25	2.59	6.19	-0.08	-3.94	5.13	5.83	4.21	4.4	-0.73	-1.56	0.98	1.4	3.23	6.15	3.58	6.68
c1ccc(-c2n[nH]cc2-c2ccnc(-c3ccc(OCCN4CCOCC4)cc3)c2)nc1	-0.82	-1.99	2.34	5	0.13	-2.91	-2.83	-4.04	-1.12	-0.28	0.21	2.23	0.43	11	8.18	6.06	13.7
FC(F)(F)c1cccc(Nc2nccc(-c3cnn4nc(-c5ccccc5)ccc34)n2)c1	0.62	2.51	24.8	0.98	2.56	3.36	4.64	2.72	4.02	-0.56	-0.15	0.01	0.27	2	-0.41	2.35	4.67
Clc1ccc(CNc2nccc(-c3cnn4ncccc34)n2)cc1	2.27	-0.37	-1.15		-0.35	0.05	3.64	0.12	2.83	1.36	-1.19	-1.73	2.1	1.21	14	1.24	13
